Here are results for 15 compounds from PubChem BioAssay AID1865 (National Center for Advancing Translational Sciences (NCATS), 2009).

Several values for one entry are separate records, joined by “and”; a condition that tells them apart may be missing. Equal values may be shown once. Among all 280,000 compounds or so, about 540 (0.19%) were called active. Roughly 2% stayed inconclusive and do not appear here. Calls follow the shape of the dose curve; as a rule, active = well fitted activation curve with a large enough effect; inconclusive = small, poorly fitted or top-dose-only effect; inactive = flat fitted curve, though single readings scatter. The list comes from a sample in which actives are over-represented; it also holds similar structures and randomly drawn compounds. Where a structure was tested more than once in an assay, its records may differ in their call.
Potency is read from the fitted curve at half-maximal effect.

This experiment can be described thus: Quantitative High-Throughput Screen for Regulators of Epigenetic Control. Also: nearly all actives have a fitted effect of over 60% in size. As to GFP activation: % of control where 0% means no effect. The note with it: murine LDR cells, GFP reporter derepression, 30 h; series mostly up to 53.9 µM; GFP activation: at the top concentration. An excerpt: NIH Molecular Libraries Screening Centers Network [MLPCN] NIH Chemical Genomics Center [NCGC] MLSCN Grant: 1 X01 MH079860-01 Assay Provider: Elisabeth D. Martinez, University of Texas SW Medical Center NCGC Assay Overview: The Locus Derepression (LDR) assay detects the derepression or induction of a GFP reporter that is stably integrated in a genomic region of murine cells that is presumably silenced. Transcription of the GFP reporter is controlled by a CMV promoter, which normally is constitutively active. However, this cell line, termed LDR, was selected for lack of constitutive production of GFP. GFP production can be induced by incubating the cells with histone deacetylase or DNA methyltransferase inhibitors (Martinez et al., 2006). Compounds that derepress or induce this reporter locus are identified by enumerating GFP positive cells using a laser-scanning microplate cytometer (Auld et al., 2006). This assay was screened against the MLSMR earlier (AID 597; (Johnson et al., 2008) and has been rescreened here against the expanded collection.
NCGC Assay Protocol Summary: Three hundred LDR cells in 5 uL per well were dispensed into black, clear-bottom 1536-well plates. Twenty-three nL compound was transferred to the assay plate and cells were incubated 30 hours at 37 C. Medium was removed, cells were washed two times with PBS, and GFP-positive cells were enumerated as fluorescent objects between the sizes of 20 to 120 um width and depth using an Acumen Explorer. References Auld, DS, Johnson, RL, Zhang, YQ, Veith, H, Jadhav, A, Yasgar, A, Simeonov, A, Zheng, W, Martinez, ED, Westwick, JK, Austin, CP, Inglese, J (2006). Fluorescent protein-based cellular assays analyzed by laser-scanning microplate cytometry in 1536-well plate format. Methods Enzymol 414: 566-89. Johnson, RL, Huang, W, Jadhav, A, Austin, CP, Inglese, J, Martinez, ED (2008). A quantitative high-throughput screen identifies potential epigenetic modulators of gene expression. Anal Biochem 375: 237-48. Martinez, ED, Dull, AB, Beutler, JA, Hager, GL (2006). High-content fluorescence-based screening for epigenetic modulators. Methods Enzymol 414: 21-36.
On to `N#CC(C#N)=Cc1cc(O)c(O)c([N+](=O)[O-])c1`, for which the Potency result is “inactive and 17.8 µM (active)”. `C[C@@]12CC[C@H]3[C@@H](CC[C@]4(O)C[C@H](O)CC[C@@]34C=O)[C@]1(O)CC[C@@H]2C1=CC(=O)OC1`: the “GFP activation” value is 4.11% [at 16.9 µM] (inactive).

Turning to `CC1=CC(=Cc2sc3ccccc3[n+]2C)C=C(C)O1`, the Potency was 11.2 µM (active).

In the case of `CN[C@@H]1C[C@H]2O[C@@](C)([C@@H]1OC)n1c3ccccc3c3c4c(c5c6ccccc6n2c5c31)C(=O)NC4`, the Potency result is “inactive”. For `CCCCCCCCc1[se]c2ccccc2c1Br`, the “GFP activation” value was 5.52% (inactive). Same read-out and setting: the value for `NC[C@H](O)c1ccc(O)cc1` was 1.37% [at 16.9 µM] (inactive).

As to `COc1ccccc1-c1[se]c2ccccc2c1I`, the “GFP activation” value was 0.901% (inactive). As for `CCOc1ccc(CNC(=O)c2cccc(Nc3nc4ccccc4n4nnnc34)c2)cc1OC`, the Potency is 20 µM (active). As for `CC(=O)c1c(O)c(C)c(O)c(Cc2c(O)c3c(c(C(=O)/C=C\c4ccccc4)c2O)OC(C)(C)C=C3)c1O`, the “GFP activation” value is -2.7% (inactive). In the case of `CC(C)(O)c1[se]c2ccccc2c1I`, the “GFP activation” value is 3.15% (inactive). In the case of `CCCn1c(C(=O)c2ccccc2OC)nc2ccccc21`, the “GFP activation” value is -2.57% (inactive).

As for `C[C@]12CC[C@H](O)C[C@@H]1CC[C@H]1[C@H]2CC[C@]2(C)C(=O)CC[C@@H]12`, the Potency result is “inactive”. `CC(C)(Cc1c[nH]c2ccc(Cl)cc12)NCCOc1ccccc1OCC1CC1`: the Potency result was “inactive”. Regarding `COc1cc(Cn2c(N)c(C(=O)NCc3ccco3)c3nc4ccccc4nc32)cc(OC)c1OC`, the “GFP activation” value was 1.22% (inactive). Turning to `Fc1ccc(C(OCCN2CCN(C/C=C\c3ccccc3)CC2)c2ccc(F)cc2)cc1`, the “GFP activation” value was 3.24% (inactive).
